Records with an inconclusive call do not appear. More than one record can exist for a structure, and the calls need not agree. Calls of active or inactive are those of the source. Unless noted, the call rests on the fitted dose curve.
Experiment: qHTS assay to identify small molecule antagonists of the progesterone receptor (PR) signaling pathway - cell viability counter screen (AID 1346798; active means well fitted cell-killing curve with a large enough effect in the repeat runs; further: nearly all actives have a fitted effect of over 50% in size)
Details: PR-UAS-bla HEK293T viability, CellTiter-Glo luminescence, 16 h; series mostly up to 92.4 µM; activity change, negative = cytotoxicity: at the top concentration
Outline: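 PR-UAS-bla HEK293T cells in medium with 2% charcoal-stripped FBS were treated with compounds plus R5020 for 16 hr at 37C. Cell viability was then read by CellTiter-Glo luminescence after 30 min at room temperature in the same wells.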
On the % scale 0 is the no-effect control and ±100 the full control effect.

| SMILES | activity change, negative = cytotoxicity | Potency |
| --- | --- | --- |
| CC(C)(C)c1ccccc1 | 1.23% (inactive) | – |
| CCCCOCCOC(=O)c1ccccc1C(=O)OCCOCCCC | 9.55% (inactive) | – |
| CC(C)CCOC(=O)c1ccc(N(C)C)cc1 | -17.7% [at 42.5 µM] (inactive) | – |
| CC(C)(C)NCC(O)COc1ccccc1OCC1CCCO1 (stereo unspecified) | -15.6% [at 42.5 µM] (inactive) | – |
| CC1COC(=O)O1 (stereo unspecified) | – | inactive |
| C=CC(=O)OCCCCCCOC(=O)C=C | – | inactive |
| CCN1CCCC1CNC(=O)c1cc(S(=O)(=O)CC)c(N)cc1OC (stereo unspecified) | -8.72% [at 42.5 µM] (inactive) | – |
| CCCCN(CCO)CCCC | 13.5% (inactive) | – |
| CC(=O)CC(C)=O | -3.79% (inactive) | – |
| O | – | inactive |
| CCOC(=O)C(C)C(C)=O (stereo unspecified) | 0.0512% (inactive) | – |
| CC(=O)Nc1ccc(C(=O)CCl)cc1 | – | inactive |
| COC(=O)/C=C/c1ccccc1 | 0.509% (inactive) | – |
| C[N+]1([O-])CCOCC1 | 14.6% (inactive) | – |
| CCN(CC)C(=O)Nc1ccc(OCC(O)CNC(C)(C)C)c(C(C)=O)c1 (stereo unspecified) | -23.5% [at 42.5 µM] (inactive) | – |
| Cc1cc(C(C)(C)C)c(O)c(C(C)(C)C)c1 | – | inactive |
| CCOc1ccccc1C(N)=O | – | inactive |
| O=C(O[C@@H]1Cc2c(O)cc(O)cc2O[C@@H]1c1cc(O)c(O)c(O)c1)c1cc(O)c(O)c(O)c1 | – | inactive |
| O=C1CC2(CCCC2)CC(=O)N1CCCCN1CCN(c2ncccn2)CC1 | -12.2% [at 42.5 µM] (inactive) | – |

Experiment: qHTS assay to identify small molecule agonists of the progesterone receptor (PR) signaling pathway - cell viability counter screen (AID 1346799); further: nearly all actives have a fitted effect of over 45% in size; further: potency means the concentration at half of the fitted maximal effect
Details: PR-UAS-bla HEK293T viability, CellTiter-Glo luminescence, 16 h; series mostly up to 92.4 µM; activity change, negative = cytotoxicity: at the top concentration
Outline: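 PR-UAS-bla HEK293T cells, 3,000 per well in medium with 2% charcoal-stripped FBS, were preincubated 6 hr at 37C, then exposed to compounds for 16 hr; viability was read as CellTiter-Glo luminescence after 30 min at room temperature.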

| SMILES | activity change, negative = cytotoxicity | Potency |
| --- | --- | --- |
| O=C1NCC2(CCN(CCc3ccccc3)CC2)O1 | -15.7% [at 42.5 µM] (inactive) | – |
| c1ccc2c(c1)CCCC2C1=NCCN1 (stereo unspecified) | 3.72% [at 42.5 µM] (inactive) | – |
| Cc1cccc(O)c1C | -3.61% (inactive) | – |
| NC(=Nc1ccccc1)Nc1ccccc1 | 24.7% [at 42.5 µM] (inactive) | – |
| CCc1cc(C(C)(C)C)c(O)c(C(C)(C)C)c1 | -19.7% (inactive) | – |
| CC1=C(C=O)C(C)(C)CC=C1 | -24.4% (inactive) | – |
| O=C(O)CCc1ccccc1 | -11.5% (inactive) | – |
| NCCCCCC(=O)O | 1.75% [at 42.5 µM] (inactive) | – |
| CC(=O)OCCOCCOCCOC(C)=O | 2.16% (inactive) | – |
| Nc1nc2ccccc2[nH]1 | – | inactive |
| c1cnc2cc3c(cc2n1)C1CNCC3C1 | -10.5% [at 42.5 µM] (inactive) | – |
| OCC(CO)N[C@H]1C[C@](O)(CO)[C@@H](O)[C@H](O)[C@H]1O | -3.11% [at 42.5 µM] (inactive) | – |
| Cc1occc(=O)c1OC(=O)C(C)C | -0.829% (inactive) | – |
| OCCN1CCNCC1 | -17.1% (inactive) | – |
| CCC(=O)/C=C/C1C(C)=CCCC1(C)C (stereo unspecified) | – | inactive |
| CC[C@@H](N)CO | -0.378% (inactive) | – |
| C=CS(=O)(=O)O | 1.1% (inactive) | – |
| Clc1ccc2c(c1)C(N1CCNCC1)=Nc1ccccc1O2 | – | inactive |
| CC(C)(C)c1ccccc1 | 9.56% (inactive) | – |

| SMILES | activity change, negative = cytotoxicity | Potency |
| --- | --- | --- |
| CCCCOCCOC(=O)c1ccccc1C(=O)OCCOCCCC | 9.76% (inactive) | – |
| CC(C)CCOC(=O)c1ccc(N(C)C)cc1 | 2.82% [at 42.5 µM] (inactive) | – |
| CC(C)(C)NCC(O)COc1ccccc1OCC1CCCO1 (stereo unspecified) | -5.81% [at 42.5 µM] (inactive) | – |
| CC1COC(=O)O1 (stereo unspecified) | – | inactive |
| C=CC(=O)OCCCCCCOC(=O)C=C | – | inactive |
| CCN1CCCC1CNC(=O)c1cc(S(=O)(=O)CC)c(N)cc1OC (stereo unspecified) | 10.8% [at 42.5 µM] (inactive) | – |
| CCCCN(CCO)CCCC | 0.553% (inactive) | – |
| CC(=O)CC(C)=O | 10.2% (inactive) | – |
| O | – | inactive |
| CCOC(=O)C(C)C(C)=O (stereo unspecified) | 1.29% (inactive) | – |
| CC(=O)Nc1ccc(C(=O)CCl)cc1 | 6.63% (inactive) | – |
| COC(=O)/C=C/c1ccccc1 | – | inactive |
| C[N+]1([O-])CCOCC1 | 4.51% (inactive) | – |
| CCN(CC)C(=O)Nc1ccc(OCC(O)CNC(C)(C)C)c(C(C)=O)c1 (stereo unspecified) | 12.1% [at 42.5 µM] (inactive) | – |
| Cc1cc(C(C)(C)C)c(O)c(C(C)(C)C)c1 | – | inactive |
| CCOc1ccccc1C(N)=O | – | inactive |
| O=C(O[C@@H]1Cc2c(O)cc(O)cc2O[C@@H]1c1cc(O)c(O)c(O)c1)c1cc(O)c(O)c(O)c1 | – | inactive |
| O=C1CC2(CCCC2)CC(=O)N1CCCCN1CCN(c2ncccn2)CC1 | – | 5.45 µM (active) and inactive |

From PubChem BioAssay (Tox21)
